Screening results deposited in PubChem BioAssay by National Center for Advancing Translational Sciences (NCATS).
Pf growth 96h = inhibits malaria parasite growth, 96 h | P. falciparum luciferase reporter growth, 96 h | Potency, µM (series often up to 28.7 µM), for inactives: top-dose activity change, negative = inhibition, hits mostly inhibitors | actives 6.9% (n = 320,000) | AID 504834; note: % is set by controls: 0 for no effect and ±100 for the full control effect
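Delayed-death screen, second-generation endpoint: infected erythrocytes, 2% hematocrit, 0.05% parasitemia final; 96 hours at 37 C, 5% CO2; luciferase detection reagent; luminescence decrease equals reduced growth.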
Vaccinia Venus = vaccinia inhibition (Venus reporter); Vaccinia virus Venus reporter expression, fluorescence; Potency, µM (doses to about 36.5 µM), for the others: at the top dose activity change, negative = inhibition, usual class: inhibitors; actives 0.46% (n = 330,000); calls by dose curve; tested in A549 cells; note: % is set by controls: 0 for no effect and ±100 for the full control effect; nearly all actives have a fitted effect of over 30% in size
NS1 inh = inhibitors of influenza NS1 protein function. Potency, µM (top dose mostly 46.1 µM), inactives show at the highest dose activity, positive = more growth. actives 0.4% (n = 270,000). AID 2326; calls by dose curve; note: actives are rising curves; nearly all actives have a fitted effect of over 50% in size
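Growth recovery, yeast-based: influenza A NS1 expressed in S. cerevisiae causes slow growth, and suppressors are detected by OD600. The parent strain without NS1 is used as positive control.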
HCV inhibitor = blocks hepatitis C virus; Huh7.5.1 HCVcc-Cre infection, luciferase reporter, 44 h; Potency, µM (doses to about 41.8 µM), inactives show top-dose activity change, negative = inhibition, usual class: inhibitors; actives 3.4% (n = 340,000); AID 651820; note: % is set by controls: 0 for no effect and ±100 for the full control effect
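HCVcc-Cre virus at an moi near 0.5 was added right after compound to cells cultured 4 h from seeding (1,000 cells/well). Luciferase activity was determined 44 h later, 15 min after substrate addition at RT.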
Vaccinia mCherry = vaccinia inhibition (mCherry reporter). Vaccinia virus mCherry reporter infection, fluorescence. Potency, µM (top dose mostly 36.5 µM), for inactives: at the highest dose activity change, negative = inhibition, most hits filed as inhibitors. actives 0.63% (n = 310,000). AID 720579; calls by dose curve; tested in A549 cells; note: % is set by controls: 0 for no effect and ±100 for the full control effect; nearly all actives have a fitted effect of over 35% in size
Pf growth 48h = inhibits P. falciparum growth in the first generation, 48 h; P. falciparum luciferase growth in erythrocytes, 48 h; Potency, µM (doses to about 28.7 µM), inactives show at the highest dose activity change, negative = inhibition, actives largely listed as inhibitors; actives 5.9% (n = 310,000); AID 504832; note: % is set by controls: 0 for no effect and ±100 for the full control effect
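Firefly luciferase activity from engineered P. falciparum reports growth; inhibitors lower the luminescent signal. Cultures contained 2% hematocrit erythrocytes at 0.1% final parasitemia.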
An asterisk follows results filed as active; i = inactive; u = inconclusive; x = no result shown; [ ] = dose if it differs, or a comment. In the library only some 11% were active in any assay of this set; here they are far more common. Unless noted, calls come from the whole dose curve; as a rule, active = well fitted inhibition curve with a large enough effect; inconclusive = small, poorly fitted or top-dose-only effect, or another doubt; inactive = no such curve, though single readings can be large or run the other way. Potency is the fitted concentration of half-maximal effect.

SMILES	Pf growth 96h	Vaccinia Venus	NS1 inh	HCV inhibitor	Vaccinia mCherry	Pf growth 48h
Cc1ccc(/C=N\NC(=O)CCc2n[nH]c(=O)[nH]c2=O)o1	-5%	x	x	2%	x	1%
CN(C)CCCN(C(=O)c1ccc([N+](=O)[O-])s1)c1nc2cc3c(cc2s1)OCCO3	13%	x	-19%	-27%	x	22%
CC(C)[C@H]1COCCS(=O)(=O)N1Cc1ccccc1-c1cccc2c1oc1ccccc12	x	-29%	x	13µM*	u	x
CN1CCN(CCCNC(=O)c2ccc(/C=C3\Oc4ccccc4N(Cc4ccccc4F)C3=O)cc2)CC1	4%	x	-3%	14µM*	x	u
Nc1ncnc(Sc2ccccc2)c1[N+](=O)[O-]	9.3µM*	-11%	-30%	u	-13%	15µM*
COc1ccccc1CNC(=O)c1cccc(S(=O)(=O)N2CCN(C)CC2)c1	-1%	1%	x	17%	1%	-3%
Cc1nc(C(=O)N2CCCC(Nc3ccc(C)c(C)c3)C2)cs1 (configuration not stated)	275%	-1%	3%	21%	u	3%
CC(CNC(=O)COC(=O)c1cccnc1Cl)c1ccccc1 (configuration not stated)	46%	5%	x	2%	i	-2%
COc1cc2c(cc1OC)C1O[C@](CCCCN3C(=O)c4ccccc4C3=O)(C2)OC2=C1C(=O)CC(C)(C)C2	u	x	-6%	x	x	0.24µM*
O=C1CC(=C2c3ccccc3-c3ccccc32)C(=O)N1CCCCN1CCN(c2ccccc2)CC1	6.6µM*	x	u	u	x	4.1µM*
Cc1nnc(SCc2ccc(F)cc2)n1NC/C=C/c1ccccc1	5.9µM*	-28%	-9%	u	u	-10%
Cc1ccccc1NC(=S)NNc1ncc(C(F)(F)F)cc1Cl	-102%	-18%	4%	-5%	-7%	x
CN(CC(=O)Nc1cccc(F)c1)C(=O)c1ccc(-c2cccc(C(F)(F)F)c2)o1	0.12µM*	-25%	x	-21%	-3%	0.33µM*
CC1CCC(NC(=O)c2ccc(NS(=O)(=O)c3ccc4[nH]c(=O)[nH]c4c3)cc2)CC1 (configuration not stated)	52%	-19%	x	25%	-23%	64%
O=C(CN1C(=O)c2cccc3cccc(c23)C1=O)N1CCN(Cc2ccc3c(c2)OCO3)CC1	-7%	-6%	0%	22µM*	u	-15%
COc1ccc(O)c(C(=O)c2cnc3nc4ccccc4n3c2)c1	0%	-9%	-10%	-25%	-21%	29%
Cc1cc(C)c2c(NC(=S)NC(=O)c3ccccc3)nn(C)c2n1	-3%	-2%	x	-13%	i	u
Cc1cccc2sc(N(CCCN(C)C)C(=O)COc3ccccc3)nc12	x	-12%	x	x	-10%	x
CCSc1nnc(Cc2cc(=O)[nH]c(=O)[nH]2)n1-c1cccc(C)c1	-11%	-4%	5%	19%	i	0%
CCCC[n+]1ccn(-c2nc3ccccc3nc2[N-]S(=O)(=O)c2ccc(Cl)cc2)c1	-24%	-14%	8%	4%	i	-16%
CC1CN(c2oc(-c3cccs3)nc2C#N)CC(C)O1 (configuration not stated)	-5%	25%	0%	-9%	x	10µM*
Cc1cc(N2CCCC2)n2nc(C)nc2n1	-10%	-7%	4%	9%	-14%	8%
CN(c1ccc([N+](=O)[O-])cc1C(=O)Nc1ccccc1)C1CCCCC1	u	x	-6%	-8%	x	-19%
Cc1cc(C)c(S(=O)(=O)c2ccccc2)c(OC(=O)c2c(Cl)cc(Cl)cc2Cl)n1	14%	u	17%	u	u	3.7µM*
CC(=O)N1N=C(c2ccc(C)c([N+](=O)[O-])c2)OC1(C)C	u	x	-5%	-10%	x	9.3µM*
SMILES	Pf growth 96h	Vaccinia Venus	NS1 inh	HCV inhibitor	Vaccinia mCherry	Pf growth 48h
Cc1nc2ccc(NC(=O)c3ccc(Br)o3)cc2s1	162%	-21%	x	-17%	-19%	89%
CC(=O)Nc1ccc(S(=O)(=O)N2CCN=C2SCc2ccc([N+](=O)[O-])cc2)cc1	u	-17%	-7%	10µM*	-11%	u
O=C(NCc1cccc(Cl)c1)c1cccc(OC2CCN(C(=O)C3CC3)CC2)c1	u	-24%	-10%	u	u	u
CC(C)(C)c1ccc(OCCCC(=O)Nc2cccc(S(=O)(=O)N3CCOCC3)c2)cc1	u	-19%	x	u	-22%	u
CCOc1cc(N2CCOCC2)c(OCC)cc1NC(=O)c1c(C)noc1C	1%	-15%	x	4%	i	13%
O=C(NCc1cccs1)c1ccc(CS(=O)Cc2cccc(Cl)c2)o1 (configuration not stated)	14%	-6%	9%	-5%	-14%	u
CN(C)CCCn1c(=O)n(Cc2ccco2)c(=O)c2c3c(sc21)CCCCC3	12µM*	-17%	3%	u	i	u
Cc1ccc(C)c(NC(=O)COC(=O)c2nc(Cl)ccc2Cl)c1	5%	x	x	8%	x	4%
COc1ccc(C)cc1NC(=O)CSc1ccc(-c2sc(C)nc2C)nn1	1%	-20%	16%	10µM*	i	12µM*
COc1cc(C)c(/C=C/C(C)=C/C=C/C(C)=C/C(=O)O)c(C)c1C	-3%	-16%	x	7%	-6%	-16%
Cc1ccc2cc(C(c3nnnn3C(C)(C)C)N3CCCC3)c(=O)[nH]c2c1C (configuration not stated)	x	x	1%	x	x	3.3µM*
COc1ccc(N(CC(=O)N2CC=C(c3ccccc3)CC2)S(=O)(=O)c2c(C)noc2C)cc1	3.7µM*	-2%	-50%	-7%	10%	x
CCOC(=O)c1cc2c(n(-c3ccc(Cl)cc3)c1=O)CCCC2=O	-8%	-7%	x	-20%	-12%	8%
CCOc1ccc(C(=O)NCC(=O)Nc2ccc3c(c2)OCO3)cc1OCC	39%	-9%	x	8%	-15%	u
Cc1ccc(-c2nnn(CC(=O)N(c3ccccc3)C(C(=O)NCC3CCCO3)c3cccs3)n2)o1 (configuration not stated)	10µM*	-6%	x	7%	i	59%
CC(=O)c1cn(CCOc2ccccc2C)c2ccccc12	0%	x	-21%	0.79µM*	x	3.3µM*
COc1cc2c(cc1OC)CN(C(=O)C1CCC(=O)N(CCCN3CCOCC3)C1)CC2 (configuration not stated)	-2%	-7%	0%	15%	-22%	-3%
CC(=O)c1ccccc1Oc1cc(NN2CCCCC2)c([N+](=O)[O-])cc1[N+](=O)[O-]	u	u	5%	u	u	-19%
O=C1CSC(c2c(F)cccc2Cl)N1c1cccc(F)c1 (configuration not stated)	12µM*	x	-1%	-17%	x	u
Cc1ccc2[nH]c(CSc3ccccc3)cc(=O)c2c1	13µM*	-13%	-4%	u	-9%	u
